Results reported in PubChem BioAssay AID1645855 (Buhrlage Lab, Dana-Farber Cancer Institute and Novartis …, 2021).
Out of some 47,000 compounds screened, about 3,100 (6.6%) were called active. Only a selection was taken, and actives are over-represented in it overall. Values without a mark were called inactive. Cut-off read from the data, not from the text of the source: active = inhibition above about 30%; inactive = the rest.

Molecular target: Ubiquitin carboxyl-terminal hydrolase 17-like protein 5 (Homo sapiens) (UniProt A8MUK1)
Test: blocks human USP17 ubiquitin-rhodamine cleavage (AID 1645855)
Settings: purified USP17, Ub-rhodamine cleavage fluorescence, 3 h; at 50 µM; hits give high values

Chain of Ubiquitin carboxyl-terminal hydrolase 17-like protein 5 (Homo sapiens) (A8MUK1 whole entry, looked up): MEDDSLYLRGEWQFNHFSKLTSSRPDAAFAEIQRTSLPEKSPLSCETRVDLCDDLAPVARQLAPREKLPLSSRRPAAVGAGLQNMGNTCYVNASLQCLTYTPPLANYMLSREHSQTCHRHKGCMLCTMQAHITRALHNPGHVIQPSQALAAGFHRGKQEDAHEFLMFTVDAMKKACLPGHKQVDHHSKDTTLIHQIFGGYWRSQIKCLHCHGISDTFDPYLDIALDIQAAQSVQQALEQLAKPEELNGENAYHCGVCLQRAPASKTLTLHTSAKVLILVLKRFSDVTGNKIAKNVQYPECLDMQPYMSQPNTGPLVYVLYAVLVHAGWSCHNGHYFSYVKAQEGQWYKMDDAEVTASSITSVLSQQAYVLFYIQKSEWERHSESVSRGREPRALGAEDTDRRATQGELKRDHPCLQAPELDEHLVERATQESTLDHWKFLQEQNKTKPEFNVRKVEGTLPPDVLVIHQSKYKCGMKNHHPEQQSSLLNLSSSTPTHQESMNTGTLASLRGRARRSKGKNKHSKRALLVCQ

| SMILES | inhibition |
| --- | --- |
| COc1ccc(CN(C)c2ccc(S(=O)(=O)Nc3ccccn3)cn2)cc1 | 6.32% |
| CCN1CCN(c2nc3c(c(=O)[nH]c(=O)n3C)n2CC(O)c2ccccc2)CC1 (stereo unspecified) | -4.6% |
| Cn1c(=O)c2ncn(CC(=O)Nc3ccc(-c4nc5ccccc5o4)cc3)c2n(C)c1=O | 8.05% |
| CCC1(C)Cc2c(sc3nc(SCC(=O)NCCc4ccccc4)nc(N)c23)CO1 (stereo unspecified) | -6.11% |
| Cc1ccccc1-c1nc(-c2cn(CC(=O)Nc3ccccc3)cn2)no1 | 10% |
| Cn1c(=O)c(N2CCC(C(=O)NCc3ccc(F)cc3)CC2)nc2cccnc21 | 16.8% |
| Cc1noc(C)c1CC(=O)N1CCN(c2ccccc2F)CC1 | 20.5% |
| CN1CCCN(c2nc(-c3cccnc3)nc3ccccc23)CC1 | -19% |
| Cc1cccc(-c2nc(Nc3ccc(O)cc3)c3ccccc3n2)c1 | 69.2% (active) |
| Cc1nc(-c2ccc(C)c(S(=O)(=O)NCc3ccccc3Cl)c2)cs1 | 28% |
| CCSc1nc(-c2ccccc2)nc2sc3c(c12)CC(C)(C)OC3 | -11.1% |
| Cc1nnc(-c2cn(CC(=O)NC3CCCCC3)c3ccccc23)o1 | 6.87% |
| Cc1ccc(CNC(=O)CCCn2c(=O)c3sccc3n(CC(=O)OCc3ccccc3)c2=O)cc1 | 47.4% (active) |
| COc1cc(OC)cc(-c2nnc(NC(=O)c3ccc([N+](=O)[O-])o3)o2)c1 | 51.3% (active) |
| COc1cccc(-c2ocnc2C(=O)NCc2ccc(OC)c(OC)c2)c1 | -10.8% |
| COc1cccc(NC(=O)c2ccc3c(c2)N(S(C)(=O)=O)CC3)c1 | 30.4% (active) |

| SMILES | inhibition |
| --- | --- |
| O=C(Cn1cnc2c(sc3ccccc32)c1=O)Nc1ccc2c(c1)OCCO2 | 23.3% |
| Cc1nc2cc(C(=O)NCc3ccccn3)ccc2n1-c1cccc(F)c1 | 0.0347% |
| CN1CC(c2ncn[nH]2)c2cc(C(=O)NCc3cccc(F)c3)ccc21 (stereo unspecified) | 8.47% |
| CCCC(=O)Nc1nc2ccc(CCC(=O)NCc3ccc(F)cc3)cc2s1 | 65.3% (active) |
| COCCCn1c(=O)c2ccccc2n(Cc2nc(-c3ccccc3)no2)c1=O | -3.49% |
| Cc1ccc(-c2cc(=O)[nH]c(NCc3ccccc3)n2)cc1 | -6.42% |
| CN1CC2(COc3ccccc31)CN(S(=O)(=O)c1ccc3c(c1)OCO3)CCO2 (stereo unspecified) | -2.79% |
| Clc1ccccc1SCc1nc2ccccc2[nH]1 | 6.98% |
| COc1cccc(C(=O)N2CCN(c3nc(-c4ccc(Cl)cc4)no3)CC2)c1OC | 8.11% |
| N#Cc1cccc(NC(=O)COC(=O)c2cc3ccccc3oc2=O)c1 | 3.87% |
| O=C(c1cnn(-c2ccc(Cl)cc2)n1)c1cccs1 | 29.5% |
| CNC(=O)c1cnn2c(C3CCCN(c4ncccn4)C3)ccnc12 (stereo unspecified) | 2.6% |
| Cn1cc(-c2nc(C(=O)Nc3ccc(F)cc3)cs2)c2cccnc21 | 59.4% (active) |
| Fc1ccc(-n2cc(-c3ccccc3)c3c(NCc4ccco4)ncnc32)cc1 | -3.63% |
| Cc1cnc(N2CCC3(CC2)[C@@H]2CN(Cc4cccnc4)C[C@@H]2C(=O)N3C)nc1 | -34.9% |
